The text below walks through data of PubChem BioAssay (NCATS).

Structures are written as SMILES. A number with no mark means an inactive call. Records with an inconclusive call do not appear. The source made the active and inactive calls. Unless noted, calls follow the shape of the dose curve; as a rule, active = well fitted curve in the direction sought with a large enough effect; inconclusive = small, poorly fitted or top-dose-only effect, or another doubt; inactive = no such curve, though single readings can be large; an effect the other way counts as inactive or inconclusive.

In experiment [1] the target is Lysosomal acid glucosylceramidase (Homo sapiens) (UniProt P04062). Nature of the experiment: Glucocerebrosidase-p2 (AID 348; in the data active = potency below about 10 µM; also: potency is read from the fitted curve at half-maximal effect). Conditions: purified GBA, blue fluorogenic substrate, 40 min. Summed up: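 Compounds titrated from 0.6 nM upwards against 0.2 nM enzyme in pH 5.9 citric acid/KH2PO4, taurocholate, tween-20; blue fluorogenic substrate 80 uM, 40 min room temperature, stopped and read Ex 365/Em 440 for AC50.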
Sequence of Lysosomal acid glucosylceramidase (Homo sapiens) (P04062 whole entry, looked up): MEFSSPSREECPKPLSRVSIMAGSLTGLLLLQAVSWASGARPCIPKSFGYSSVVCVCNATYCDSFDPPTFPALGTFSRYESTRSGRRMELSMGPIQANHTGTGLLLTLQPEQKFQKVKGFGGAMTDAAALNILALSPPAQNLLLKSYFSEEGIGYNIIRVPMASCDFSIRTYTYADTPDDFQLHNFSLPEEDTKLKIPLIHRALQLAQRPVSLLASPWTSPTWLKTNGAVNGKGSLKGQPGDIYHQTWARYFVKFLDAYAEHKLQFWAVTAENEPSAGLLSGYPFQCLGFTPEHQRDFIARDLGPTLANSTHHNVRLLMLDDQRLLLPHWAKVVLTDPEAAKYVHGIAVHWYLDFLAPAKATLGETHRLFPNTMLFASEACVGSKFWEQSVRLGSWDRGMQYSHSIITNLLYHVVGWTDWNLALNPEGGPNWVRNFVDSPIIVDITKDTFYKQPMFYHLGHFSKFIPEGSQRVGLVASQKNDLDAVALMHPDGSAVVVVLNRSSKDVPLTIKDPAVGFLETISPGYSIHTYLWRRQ

For experiment [2], the target named is Cytochrome P450 3A4 (Homo sapiens) (UniProt P08684). The experiment in a line: qHTS Assay for Activators of Cytochrome P450 3A4 (AID 885). Also: nearly all actives have a fitted effect of over 65% in size. As to conditions: recombinant CYP3A4, Luciferin-PPXE luminescence, 60 min; series mostly up to 57.1 µM. Summed up: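 Signal was normalized against complete inhibition by 57 uM ketoconazole. The reaction used 20nM CYP3A4 with 25uM Luciferin-PPXE, 10-min compound preincubation and a 60-min NADPH-supported step at RT.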
Sequence of Cytochrome P450 3A4 (Homo sapiens) (P08684 whole entry, looked up): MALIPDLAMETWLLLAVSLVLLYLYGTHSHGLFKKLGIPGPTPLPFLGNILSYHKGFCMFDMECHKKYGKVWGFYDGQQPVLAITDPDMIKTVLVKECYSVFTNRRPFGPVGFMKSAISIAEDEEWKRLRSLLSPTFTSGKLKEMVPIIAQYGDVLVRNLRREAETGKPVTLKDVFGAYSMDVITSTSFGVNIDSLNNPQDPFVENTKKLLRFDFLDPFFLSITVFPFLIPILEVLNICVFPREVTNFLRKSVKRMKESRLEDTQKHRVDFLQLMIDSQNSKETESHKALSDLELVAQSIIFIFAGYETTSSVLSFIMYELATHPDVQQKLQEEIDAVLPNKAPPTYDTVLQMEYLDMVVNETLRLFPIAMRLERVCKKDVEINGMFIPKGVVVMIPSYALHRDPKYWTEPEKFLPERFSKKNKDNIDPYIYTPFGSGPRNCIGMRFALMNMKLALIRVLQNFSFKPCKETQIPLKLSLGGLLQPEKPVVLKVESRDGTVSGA

Experiment [3] can be described thus: Confirmation and Secondary Assay for Modulators of Hemoglobin Beta Chain Splicing at IVS2 654 locus (AID 910).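 Also: HeLa cells stably carrying EGFP split by mutant beta-globin IVS2-654 intron; % of control where 0% means no effect.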 As to conditions: HeLa EGFP-654 splicing reporter, GFP fluorescence, 48 h; series mostly up to 38.3 µM. Summed up:
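HeLa cells stably expressing EGFP interrupted by β-globin IVS2-654 intron, seeded overnight in Opti-MEM/2% FCS, then treated 2 days at 37 °C. Restored splicing read as total peak GFP intensity per well by laser scanning cytometry (488 nm excitation, 500–520 nm emission); 500 nM antisense PNA as control.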

Experiment [4] can be described thus: qHTS Assay for Identification of Small Molecule Agonists for Hypoxia Response Element Signaling Pathway (AID 914; active = well fitted activation curve with a large enough effect in the signal ratio, with a control signal flat, not every such curve was filed as active; the % refers to the signal ratio; also: potency is read from the fitted curve at half-maximal effect). Conditions: ME-180 HRE-bla reporter, beta-lactamase ratio, CoCl2, 17 h; activation: active compounds read high. The gist of the method: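 HRE-bla ME-180 cells, overnight plating in Opti-MEM with 0.5% dialyzed FBS; cpd titration + EC50 CoCl2, 17 h, 37 degrees Celsius; CCF4 2.5 h RT; 460/530 nm ratio; AC50.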
A general note: qHTS replaces the single test concentration by a dilution series.

Experiment [5] in a line: Confirmation and Secondary Assay for Modulators of Hemoglobin Beta Chain Splicing at IVS2 705 locus (AID 930).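 Also: HeLa cells stably expressing the EGFP-705 splicing reporter; GFP fluorescence per well restored by corrected splicing of the IVS2-705 intron in EGFP; % of control where 0% means no effect.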 Conditions: HeLa EGFP-705 splicing reporter, GFP fluorescence, 48 h; series mostly up to 38.3 µM. The gist of the method: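 Read-out: total peak GFP fluorescence per well (488 nm excitation, 500-520 nm emission) by laser-scanning cytometry. Cells: HeLa EGFP-705 splicing reporter, 2 days compound exposure in Optimem/2% FCS.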

Experiment [6] addresses Cytochrome P450 2C9 (Homo sapiens) (UniProt P11712). The experiment in a line: qHTS Assay for Inhibitors and Substrates of Cytochrome P450 2C9 (AID 883). Also: % is scaled to controls: 0 for no effect and ±100 for the full control effect; nearly all actives have a fitted effect of over 60% in size. As to conditions: recombinant CYP2C9, luciferin-H luminescence, 60 min; series mostly up to 57.1 µM. Summed up:
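10nM CYP2C9 + 100uM Luciferin-H (=KM), 25mM KPO4; cpd 10 min 37C; NADPH regen, 60 min 37C; stop/detect with P450 Glo-Buffer 20 min; luminescence. Norm. to 57uM sulphaphenazole as full inhibition.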

Experiment [7] deals with Cytochrome P450 3A4 (Homo sapiens) (UniProt P08684). The experiment in a line: qHTS Assay for Inhibitors and Substrates of Cytochrome P450 3A4 (AID 884). Also: potency is read from the fitted curve at half-maximal effect; nearly all actives have a fitted effect of over 50% in size. As to conditions: recombinant CYP3A4, Luciferin-PPXE luminescence; series mostly up to 57.1 µM. The gist of the method:
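20 nM human CYP3A4 with 25 uM Luciferin-PPXE (at KM) in 200 mM KPO4, preincubated 10 min with compound; NADPH regeneration started a 60 min RT reaction. Luciferin detected by luminescence, normalized to 57 uM ketoconazole as full inhibition.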

For experiment [8], the target named is Cytochrome P450 2C19 (Homo sapiens) (UniProt P33261). The experiment in a line: qHTS Assay for Inhibitors and Substrates of Cytochrome P450 2C19 (AID 899). Also: nearly all actives have a fitted effect of over 60% in size. Also: potency is read from the fitted curve at half-maximal effect. As to conditions: recombinant CYP2C19, luciferin-H EGE luminescence; series mostly up to 57.1 µM. The gist of the method:
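Luminescent read-out of luciferin formed from Luciferin-H EGE (10uM, equal to KM). Enzyme 5nM in 50mM KPO4; compound added, 10 min at 37C, then NADPH regenerating system for 60 min at 37C. Full inhibition defined by 57uM ketoconazole.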

Experiment [9] is described as follows: qHTS Assay for Identification of Small Molecule Antagonists for NFkB Signaling Pathway (AID 895; active = well fitted inhibition curve with a large enough effect in the signal ratio, with a control signal flat, not every such curve was filed as active; the % refers to the signal ratio; also: % is scaled to controls: 0 for no effect and ±100 for the full control effect). Conditions: NFkB beta-lactamase reporter cells, FRET ratio 460/530, stimulated with 10 pM TNF alpha; series mostly up to 38.3 µM. Summed up: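 ME-180 NFkB-bla cells (beta-lactamase under NFkB response element), plated overnight, treated with compound then 10 pM TNF alpha (about EC50) for 5 hrs at 37 C. LiveBLAzer FRET read at 460/530 nm emission, 405 nm excitation.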

Experiment [10] in a line: qHTS Assay for Identification of Small Molecule Agonists for Thrombopoietin (TPO) Signaling Pathway (AID 917). Also: % is scaled to controls: 0 for no effect and ±100 for the full control effect. Conditions: TPO signaling pathway reporter cells, agonist qHTS, stimulated with TPO at its EC50; series mostly up to 38.5 µM. Summed up: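 Luminescence from a Glycoprotein IIb promoter–driven luciferase reporter served as read-out in murine Ba/F3 cells carrying the human TPO receptor. Cells, deprived of IL-3 overnight, received compounds with 26 pM TPO and were incubated 24 hrs at 37 C.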

The target of experiment [11] is Muscarinic acetylcholine receptor M1 (Rattus norvegicus) (UniProt P08482). Nature of the experiment: qHTS Assay for Antagonists of Acetylcholine Muscarinic M1 Receptor: Measurement of IP-One Response (AID 944). Also: nearly all actives have a fitted effect of over 75% in size. Conditions: CHO-M1 cells, IP-One HTRF, antagonist mode; series mostly up to 46.1 µM. The gist of the method: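 CHO cells stably expressing rat M1, pretreated 10 min with compound, then stimulated 30 min with carbachol at EC80 (200 nM) in LiCl-containing buffer pH 7.4; IP1 accumulation read by HTRF competition (665/620 nm).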
Sequence of Muscarinic acetylcholine receptor M1 (Rattus norvegicus) (P08482 whole entry, looked up): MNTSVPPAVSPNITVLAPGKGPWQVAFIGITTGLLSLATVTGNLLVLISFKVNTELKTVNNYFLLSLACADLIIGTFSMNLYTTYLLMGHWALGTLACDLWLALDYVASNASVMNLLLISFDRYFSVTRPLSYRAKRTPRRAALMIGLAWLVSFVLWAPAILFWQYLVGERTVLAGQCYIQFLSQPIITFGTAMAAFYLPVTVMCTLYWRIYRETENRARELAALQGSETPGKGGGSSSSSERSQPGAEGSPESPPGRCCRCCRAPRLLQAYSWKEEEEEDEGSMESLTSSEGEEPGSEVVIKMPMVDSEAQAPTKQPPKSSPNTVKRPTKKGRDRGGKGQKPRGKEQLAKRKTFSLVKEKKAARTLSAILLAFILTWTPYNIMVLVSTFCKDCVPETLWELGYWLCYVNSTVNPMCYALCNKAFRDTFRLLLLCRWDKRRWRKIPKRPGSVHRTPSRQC

Experiment [12] deals with Pyruvate kinase PKM (Homo sapiens) (UniProt P14618). Nature of the experiment: qHTS Assay for Inhibitors of Human Muscle Pyruvate Kinase (AID 958). Conditions: purified human PKM enzyme activity; series mostly up to 57.5 µM. The gist of the method:
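PKM2, human, >95% pure, 0.1 nM; PEP 0.5 mM (Km), ADP 0.1 mM; 50 mM imidazole pH 7.2, 50 mM KCl, 0.01% Tween 20, 0.05% BSA; 1 h RT; luciferase luminescence readout.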

For experiment [13], the target named is Pyruvate kinase (Leishmania mexicana) (UniProt Q27686). The experiment in a line: qHTS Validation Assay for Activators of Leishmania Mexicana Pyruvate Kinase (AID 959). As to conditions: purified L. mexicana pyruvate kinase, enzyme activity. Summed up: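 Luminescent ATP detection (PKLight) after a 1 h room-temperature reaction of 0.2 nM LmPYK E451W mutant with 0.5 mM PEP and 0.1 mM ADP at pH 7.2. Activity is normalized to DMSO-only control wells.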
Sequence of Pyruvate kinase (Leishmania mexicana) (Q27686 2-499 E452W): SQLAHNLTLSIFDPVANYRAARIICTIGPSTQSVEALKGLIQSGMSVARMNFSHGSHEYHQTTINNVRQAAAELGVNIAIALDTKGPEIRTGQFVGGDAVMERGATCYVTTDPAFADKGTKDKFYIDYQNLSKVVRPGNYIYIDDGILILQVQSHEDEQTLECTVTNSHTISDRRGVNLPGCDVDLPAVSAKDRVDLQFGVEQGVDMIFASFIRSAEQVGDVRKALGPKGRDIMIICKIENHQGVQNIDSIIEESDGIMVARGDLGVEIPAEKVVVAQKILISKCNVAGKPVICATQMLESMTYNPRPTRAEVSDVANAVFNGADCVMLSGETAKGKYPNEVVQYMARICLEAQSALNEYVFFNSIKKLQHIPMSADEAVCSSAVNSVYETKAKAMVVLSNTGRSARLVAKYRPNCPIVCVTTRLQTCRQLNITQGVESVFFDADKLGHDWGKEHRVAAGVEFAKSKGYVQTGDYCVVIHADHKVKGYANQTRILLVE

Sequence of Cytochrome P450 2C19 (Homo sapiens) (P33261 whole entry, looked up): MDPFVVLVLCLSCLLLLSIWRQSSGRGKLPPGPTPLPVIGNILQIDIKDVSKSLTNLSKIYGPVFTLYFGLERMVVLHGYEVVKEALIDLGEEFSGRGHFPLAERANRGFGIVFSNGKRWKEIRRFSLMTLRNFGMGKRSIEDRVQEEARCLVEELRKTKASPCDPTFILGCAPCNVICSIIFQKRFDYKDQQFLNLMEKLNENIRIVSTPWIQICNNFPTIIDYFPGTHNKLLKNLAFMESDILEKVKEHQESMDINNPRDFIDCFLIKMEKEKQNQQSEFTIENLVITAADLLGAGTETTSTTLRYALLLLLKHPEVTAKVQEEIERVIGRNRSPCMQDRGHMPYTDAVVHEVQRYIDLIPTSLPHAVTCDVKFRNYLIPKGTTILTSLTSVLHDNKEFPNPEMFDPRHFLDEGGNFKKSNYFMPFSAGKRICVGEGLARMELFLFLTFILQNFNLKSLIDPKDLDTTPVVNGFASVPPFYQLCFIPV
Sequence of Pyruvate kinase PKM (Homo sapiens) (P14618 whole entry, looked up): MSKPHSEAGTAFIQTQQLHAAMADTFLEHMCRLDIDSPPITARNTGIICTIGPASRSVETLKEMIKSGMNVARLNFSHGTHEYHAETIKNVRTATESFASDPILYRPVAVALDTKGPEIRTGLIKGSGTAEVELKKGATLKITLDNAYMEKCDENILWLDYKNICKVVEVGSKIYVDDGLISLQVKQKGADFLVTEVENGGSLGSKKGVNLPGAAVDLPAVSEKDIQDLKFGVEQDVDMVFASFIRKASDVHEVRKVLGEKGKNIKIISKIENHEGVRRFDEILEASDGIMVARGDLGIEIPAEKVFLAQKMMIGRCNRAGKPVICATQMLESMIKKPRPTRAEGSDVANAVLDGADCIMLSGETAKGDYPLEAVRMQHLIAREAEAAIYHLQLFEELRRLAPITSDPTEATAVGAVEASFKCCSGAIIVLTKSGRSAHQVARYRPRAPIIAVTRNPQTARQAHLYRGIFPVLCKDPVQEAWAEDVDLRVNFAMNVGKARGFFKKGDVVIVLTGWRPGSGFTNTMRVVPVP
Sequence of Cytochrome P450 2C9 (Homo sapiens) (P11712 whole entry, looked up): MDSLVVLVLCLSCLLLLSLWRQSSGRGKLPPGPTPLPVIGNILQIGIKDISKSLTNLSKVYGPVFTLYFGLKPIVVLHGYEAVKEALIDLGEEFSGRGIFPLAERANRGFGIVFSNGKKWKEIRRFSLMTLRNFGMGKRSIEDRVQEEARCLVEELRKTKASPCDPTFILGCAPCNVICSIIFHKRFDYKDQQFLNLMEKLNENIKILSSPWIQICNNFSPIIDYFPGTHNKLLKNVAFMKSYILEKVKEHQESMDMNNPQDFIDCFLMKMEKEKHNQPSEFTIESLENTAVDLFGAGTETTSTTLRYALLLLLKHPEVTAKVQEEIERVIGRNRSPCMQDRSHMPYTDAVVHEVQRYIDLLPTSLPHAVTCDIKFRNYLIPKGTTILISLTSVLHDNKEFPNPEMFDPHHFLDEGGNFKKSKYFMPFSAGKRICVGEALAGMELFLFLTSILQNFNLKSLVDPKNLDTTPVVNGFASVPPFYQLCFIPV

Regarding `O=C(c1ccco1)N1CCC2(CC1)CCN(c1ccncc1)CC2`, the Potency in [1] is over 11.4 µM.

For the compound `CN(C)C(=O)c1ccc(-c2nc(NCc3cccnc3)c3ccccc3n2)cc1`, the figures for the Potency in experiment [1] and in experiment [4] were over 11.4 µM and 3.16 µM (active), respectively. Also, the Potency result in experiment [2] and in experiment [3] was “inactive” in each case. Besides, the compound was classed as inactive in [5].

For `COc1ccccc1CNc1ncncc1-c1ccc(N(C)C)cc1`, the Potency in experiment [1] is over 11.4 µM. Also, the Potency result in experiment [3] was “inactive”. Besides, in experiment [5], the call was inactive.

Regarding `O=S(=O)(c1ccccc1)N1CCC2(CCN(c3ccncc3)CC2)CC1`, in experiment [1], the Potency was over 11.4 µM.

On to `CN(C)Cc1ccccc1-c1cncnc1NCc1ccccc1`, for which, in experiment [1], the Potency is over 11.4 µM. In experiment [3], the Potency result is “inactive”. Also, the compound was called inactive in experiment [5].

In the case of `Cc1cccc(CNc2cc(-c3cccc(NS(C)(=O)=O)c3)ncn2)c1`, the Potency in experiment [1] was over 11.4 µM. Also, in experiment [6], the activity change, negative = inhibition is 33.9% [at 2.29 µM]. Also, the Potency result in [2] and in experiment [3] was “inactive” throughout. Besides, the result in [5] was inactive.

On to `COCCn1c(=O)c(-c2ccc(F)cc2)nc2cnc(Oc3ccc(OC)cc3)nc21`, for which, in [1], the Potency is over 11.4 µM.

Turning to `O=C(Oc1ccccc1)N1CCC2(CCCN(c3ccncc3)C2)CC1`, in [1], the Potency is over 11.4 µM.

As for `COc1ccc(-c2nc3cnc(N4CCNCC4)nc3n(C3CC3)c2=O)cc1`, the Potency in experiment [1] was over 11.4 µM; in experiment [4], 3.16 µM (active). Further, in experiment [2], the Potency entry is “inactive”.

As to `CN1CCN(c2ncc3nc(-c4ccccc4)c(=O)n(CCC#N)c3n2)CC1`, the results for the Potency in experiment [1] and in experiment [4] were over 11.4 µM and 3.16 µM (active), respectively.

`COc1ccccc1CN1CCC2(CC1)CCN(C(=O)c1cc(C(F)(F)F)cc(C(F)(F)F)c1)CC2`: the Potency in [1] is over 11.4 µM.

For the compound `O=C(Nc1cccc(F)c1)N1CCC2(CC1)CCN(C(=O)c1cc(C(F)(F)F)cc(C(F)(F)F)c1)CC2`, in experiment [1], the Potency was over 11.4 µM.

Take `O=C(Nc1ccccc1)N1CCCC2(CCNCC2)C1`: in experiment [1], the Potency was over 11.4 µM.

As for `COc1ccc(C(=O)N2CCC3(CC2)CN(c2ccccn2)C3)cc1`, the Potency in experiment [1] is over 11.4 µM.

`CN(C)c1ccc(-c2ccc3ncnc(NCc4ccccc4)c3c2)cc1`: the values for the Potency in [1], in experiment [7] and in [8] were over 11.4 µM, 2.51 µM (active) and 7.94 µM (active), respectively. The Potency result in [2] is “inactive”. Besides, the result in experiment [5] was inactive.

Turning to `CN(C)Cc1ccccc1-c1ccc2ncnc(NCc3cccs3)c2c1`, the Potency in experiment [1] was over 11.4 µM. Moreover, in experiment [3], the Potency result is “inactive”. Besides, in experiment [5], the compound was called inactive.

Consider `CO/N=C(\C(=O)N[C@@H]1C(=O)N2C(C(=O)O)=C(COC(C)=O)CS[C@@H]12)c1csc(N)n1`, for which the Potency entry in experiment [9], in [8] and in [11] was “inactive” throughout. Further, the compound was called inactive in [10] and in experiment [12]. Moreover, in [13], the Potency is 25.1 µM (active).

Regarding `CN(C)C(=O)c1ccc(-c2ccc3ncnc(NCc4cccnc4)c3c2)cc1`, the Potency in experiment [1] was over 11.4 µM. The result in [5] was inactive.

For the compound `CN1CCN(c2ccnc(-c3ccccc3C(F)(F)F)n2)CC1`, the Potency in [1] was over 11.4 µM. Also, the Potency entry in experiment [3] was “inactive”.

`COc1ccccc1CNc1ncnc2ccc(-c3ccc(N(C)C)cc3)cc12`: the values for the Potency in experiment [1] and in experiment [7] were over 11.4 µM and 2 µM (active), respectively. For the same compound, the Potency entry in experiment [2] and in [3] was “inactive” in each case. In addition, in experiment [5], the compound was called inactive.

`O=c1c(-c2cccs2)nc2cnc(Oc3cccc(Cl)c3)nc2n1C1CC1`: the Potency in experiment [1] is over 11.4 µM; in experiment [4], 3.16 µM (active).

Regarding `Cc1cccc(CNc2ncnc3ccc(-c4cccc(NS(C)(=O)=O)c4)cc23)c1`, the Potency in [1] is over 11.4 µM. For the same compound, the Potency result in [3] was “inactive”. The result in experiment [5] was inactive.

With `Cn1c(=O)c(-c2ccccc2)nc2cnc(N3CCNCC3)nc21`, the Potency in [1] was over 11.4 µM; in [4], 3.16 µM (active).

As for `N#Cc1ccc(CN2CCCC3(CCN(C(=O)c4cc(C(F)(F)F)cc(C(F)(F)F)c4)CC3)C2)cc1`, in experiment [1], the Potency was over 11.4 µM.

With `CN1CCN(c2nc(-c3cccc(NS(C)(=O)=O)c3)nc3ccccc23)CC1`, in experiment [1], the Potency is over 11.4 µM. In [5], the call was inactive.

Take `COc1ccc(NC(=O)N2CCC3(CC2)CCN(C(=O)c2cc(C(F)(F)F)cc(C(F)(F)F)c2)CC3)cc1`: in [1], the Potency is over 11.4 µM.

As to `O=c1c(CCc2ccccc2)nc2cnc(N3CCOCC3)nc2n1C[C@H]1CCCO1`, the Potency in [1] is over 11.4 µM.

On to `O=C(c1ccncc1)N1CCC[C@@]2(CCN(c3cccc(-c4ccccc4)c3)C2)C1`, for which, in experiment [1], the Potency is over 11.4 µM.
